According to PubChem BioAssay:
Inconclusive results are not listed. Activity calls are given as the source filed them.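 Rule for the calls, unless noted: active = viability at or below 27.92% in each of two runs, the all-compound median minus 4 SD; inconclusive = no clear call, values can overlap the other calls; inactive = the rest.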

How the values were obtained:
[1] = reducers of endogenous Her2 protein level, primary screen, SKBR3 breast tumor cells, AlphaScreen, ATP viability (AID 461;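 active = Her2 level under about 52% in both replicate screens, with viability over 70% of control, limit read from the data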;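 for Her2 level: lower value means less Her2 protein in the cells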;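 for viability: percent of carrier control wells set as 100% viability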); settings: 18-24 h, measured here: SKBR3 viability, ATP luminescence, at 10 µM
[2] = molecular target: Receptor tyrosine-protein kinase erbB-2 (Homo sapiens) (UniProt P04626); experiment: as above; settings: 18-24 h, at 10 µM, stronger effect = lower value
[3] = SK-BR-3 cell growth inhibitors, pilot screen, 24 h, human (AID 572;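 active = viability at or below 10% of carrier control in both of two separate runs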;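 note: compound exposure lasted between 18 and 24 h rather than exactly 24 h; 100% = carrier-treated control wells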); settings: SK-BR-3 viability, CellTiter-Glo luminescence, at 10 µM, stronger effect = lower value
[4] = HUVEC growth inhibition – cell-based, human, primary screen (AID 575;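 active = viability at or below 30% in both replicate assays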;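 note: 100% = median of untreated cell wells with 0.1% DMSO on each plate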); settings: HUVEC proliferation, CellTiter-Glo luminescence, 72 h; at 10 µM; stronger effect = lower value
[5] = growth inhibitors of H69AR lung tumor, primary screen, human, duplicate replicates (AID 580;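 active = viability at or under a set limit in both replicates, limit being median viability minus 3 SD, cut at about 48% in these data, passing the limit was not always enough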;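 note: 100% = mean luminescence of untreated wells and 0% = no signal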); settings: H69AR lung tumor cells viability, ATP luminescence, 72 h; at 10 µM; stronger effect = lower value
[6] = reversal of MRP1-mediated doxorubicin resistance, pilot screen, H69AR cells, doxorubicin co-treatment (AID 601;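 active = viability loss from added drug above about 55%, and viability with drug at most 40%, in both replicates, limit read from the data, passing the limit was not always enough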); settings: CellTiter-Glo, 72 h, at 10 µM; for differential viability (reversal): stronger effect = higher value
[7] = 384-well plate pilot, post-Golgi transport modulator project, inhibition of yeast transport mutant growth (AID 636; in the data active = inhibition above about 31%); settings: absorbance 615 nm, about 18 h, stronger effect = higher value
[8] = growth suppression of yeast trafficking mutant, preliminary HTS, modulators of trafficking downstream of Golgi apparatus project, 1536-format plate, OD 615 nm (AID 637; in the data active = inhibition above about 30%); settings: yeast transport mutant growth, absorbance 615 nm, 18 h; stronger effect = higher value
[9] = OD615 S. cerevisiae growth inhibition, permissive medium, pilot counter-assay, permissive growth control for S. cerevisiae lifespan shortening project (AID 705;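 active = growth inhibition above 25% in both replicates, a cutoff set 3 SD above the mean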); settings: OD615, 24 h, at 10 µM, stronger effect = higher value
[10] = Restrictive medium S. cerevisiae growth inhibition, OD615, pilot screen of yeast lifespan reduction project, restrictive growth control (AID 706;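 active = growth inhibition above a set limit, 3 SD over mean compound inhibition, in both replicates, cut at about 43% in these data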;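 note: modified DeaD lifespan yeast strain shifted to restrictive glucose medium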); settings: OD615, 48 h, at 10 µM, stronger effect = higher value
[11] = viability gain of MRP-1-high H69AR cells under doxorubicin, pilot screen, MRP-1 activator project, CellTiter-Glo, duplicate (AID 807;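 active = viability increase at or above a cutoff of the median across tested compounds plus 3 SD, cut at about 8.5% in these data, passing the limit was not always enough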;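 note: compound pretreatment 18-22 h then 72 h combined with doxorubicin; 0% = doxorubicin alone and 100% = vehicle without doxorubicin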); settings: H69AR viability with doxorubicin, CellTiter-Glo luminescence; at 10 µM; stronger effect = higher value
[12] = growth suppression of beta-catenin knockout HCT116, pilot screen, human colon tumor cells (AID 823;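 active = cell viability at or below a set limit in both duplicate runs, the limit being the all-compound median minus 4 SD, cut at about 23% in these data, passing the limit was not always enough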;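 note: 0% = wells killed by 20 µM Hyamine and 100% = untreated DMSO cell wells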); settings: CellTiter-Glo, 60 h, at 10 µM, stronger effect = lower value
[13] = growth suppression of PTEN-deleted HCT116, pilot screen, cell-based, HCT116 clonal line, CellTiter-Glo (AID 824); settings: 60 h, at 10 µM, stronger effect = lower value;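 note: 0% = 20 µM Hyamine control and 100% = vehicle cell control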
[14] = inhibitors of the yeast RAM network, pilot screen, dse1pr::URA3 reporter, 5-FOA selection (AID 869;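 active = inhibition over a set limit, the all-compound mean plus 3 SD, in both replicate runs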;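 note: 0% = DMSO wells with no growth and 100% = 10 µM 1-NA-PP1 with full growth; RAM network block rescues cells from 5-FOA so hits raise OD615 growth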); settings: S. cerevisiae dse1pr::URA3 5-FOA growth, OD615, 2 d; at 10 µM; stronger effect = higher value; strain carries analog-sensitive mutant Cbk1 kinase
[15] = RAM signaling pathway blockade in yeast – S. cerevisiae, Pdr1DBD-CYC8 efflux-inhibited sensitized strain, primary screen (AID 1298;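 active = RAM network inhibition above 8.4% in each of two replicates, 3 SD over the compound average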;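 note: 0% = DMSO untreated cells without growth and 100% = 10 µM 1-NA-PP1 full growth; higher means more yeast growth rescued from 5-FOA killing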); settings: S. cerevisiae cbk1-as DSE1-URA3 strain, 5-FOA growth OD615, 2 d; at 50 µM; stronger effect = higher value
[16] = H69AR cells + 2 uM doxorubicin, measured here: viability with 2 uM doxorubicin, stronger effect = lower value
[17] = H69AR cells, compound alone cytotoxicity

Sequence of Receptor tyrosine-protein kinase erbB-2 (Homo sapiens) (P04626 whole entry, looked up): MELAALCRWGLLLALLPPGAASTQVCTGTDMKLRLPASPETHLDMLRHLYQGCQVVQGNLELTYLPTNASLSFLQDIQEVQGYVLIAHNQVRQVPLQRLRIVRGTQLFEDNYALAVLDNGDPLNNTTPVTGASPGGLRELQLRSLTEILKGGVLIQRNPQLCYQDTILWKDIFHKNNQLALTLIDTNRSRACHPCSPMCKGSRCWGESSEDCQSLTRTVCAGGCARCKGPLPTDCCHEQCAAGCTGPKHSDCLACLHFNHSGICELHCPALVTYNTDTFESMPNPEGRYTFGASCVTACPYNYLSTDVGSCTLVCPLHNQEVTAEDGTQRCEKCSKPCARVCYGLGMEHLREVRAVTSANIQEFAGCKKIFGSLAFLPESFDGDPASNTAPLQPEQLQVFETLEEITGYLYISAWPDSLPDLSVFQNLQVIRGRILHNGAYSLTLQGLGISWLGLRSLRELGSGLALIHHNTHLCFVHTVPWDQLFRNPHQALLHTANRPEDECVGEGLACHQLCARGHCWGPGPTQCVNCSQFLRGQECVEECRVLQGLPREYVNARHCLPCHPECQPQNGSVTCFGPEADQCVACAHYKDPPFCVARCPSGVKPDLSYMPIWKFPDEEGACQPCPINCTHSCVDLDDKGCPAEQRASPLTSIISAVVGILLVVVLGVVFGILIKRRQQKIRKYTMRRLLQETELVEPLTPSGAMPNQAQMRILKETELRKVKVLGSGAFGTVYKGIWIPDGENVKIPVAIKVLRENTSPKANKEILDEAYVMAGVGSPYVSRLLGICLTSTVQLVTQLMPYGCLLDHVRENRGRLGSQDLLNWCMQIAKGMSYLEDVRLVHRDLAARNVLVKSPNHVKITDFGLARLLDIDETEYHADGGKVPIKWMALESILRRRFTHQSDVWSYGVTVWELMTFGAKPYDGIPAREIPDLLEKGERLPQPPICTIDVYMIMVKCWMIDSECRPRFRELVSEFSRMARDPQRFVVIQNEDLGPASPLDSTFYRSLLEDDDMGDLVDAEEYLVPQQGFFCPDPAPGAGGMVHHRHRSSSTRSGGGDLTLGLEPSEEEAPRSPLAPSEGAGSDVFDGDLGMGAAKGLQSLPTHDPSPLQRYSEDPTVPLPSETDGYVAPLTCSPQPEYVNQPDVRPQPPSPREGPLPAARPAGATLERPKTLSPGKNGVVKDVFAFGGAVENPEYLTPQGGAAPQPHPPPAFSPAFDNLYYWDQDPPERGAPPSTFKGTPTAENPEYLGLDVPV

SMILES	viability [1] [%]	Her2 level [2]	viability [3]	viability [4]	viability [5]	differential viability (reversal) ([6]; H69AR cells + 2 uM doxorubicin)	viability [6, 16] [%]	viability [6, 17] [%]	inhibition [7]	inhibition [8]	growth inhibition [9]	growth inhibition [10]	viability increase [11]	viability [12]	viability [13]	inhibition [14]	RAM network inhibition [15]
O=C(Cn1ncc2c(=O)oc3ccccc3c21)NCCCN1CCCC1=O	86.5	106% (inactive)	86.5% (inactive)	93.1% (inactive)	101% (inactive)	16.6% (inactive)	84.4	101	1.79% (inactive)	-3% (inactive)	1.48% (inactive)	-6.73% (inactive)	-0.08% (inactive)	101% (inactive)	113% (inactive)	1.86% (inactive)	3.58% (inactive)
COCCn1c(SCC(=O)Nc2ccc3c(c2)OCCO3)nc2c(c1=O)SC(C)C2 (stereo not drawn)	95	110% (inactive)	95% (inactive)	108% (inactive)	84.4% (inactive)	-21.9% (inactive)	106	84.4	-1.07% (inactive)	-2% (inactive)	-6.57% (inactive)	-5.1% (inactive)	-1.19% (inactive)	102% (inactive)	95.8% (inactive)	1.71% (inactive)	-0.11% (inactive)
CCCCNC(=O)Cn1c(=O)n(C)c2ccccc21	105	96.5% (inactive)	105% (inactive)	84.4% (inactive)	88.5% (inactive)	-2.7% (inactive)	91.2	88.5	-5.07% (inactive)	-2% (inactive)	-9.7% (inactive)	-4.06% (inactive)	-0.03% (inactive)	106% (inactive)	101% (inactive)	1.49% (inactive)	-1.79% (inactive)
CC(=O)NCc1nc2ccccc2n1C(C)C	104	108% (inactive)	104% (inactive)	84.2% (inactive)	92.3% (inactive)	10% (inactive)	82.3	92.3	-4.93% (inactive)	-4.83% (inactive)	-13.7% (inactive)	-29.9% (inactive)	-0.81% (inactive)	105% (inactive)	95.5% (inactive)	0.84% (inactive)	3.6% (inactive)
COc1ccccc1N1CCN(C(=O)N2CCOCC2)CC1	107	87% (inactive)	107% (inactive)	86.9% (inactive)	73.8% (inactive)	-9.12% (inactive)	82.9	73.8	-1.95% (inactive)	-5.57% (inactive)	-17.3% (inactive)	-6.65% (inactive)	-1.74% (inactive)	95.9% (inactive)	96.8% (inactive)	1.06% (inactive)	0.62% (inactive)
COC(=O)CN1C(=O)C(O)(CC(=O)c2ccc(C)cc2)c2cc(Br)ccc21 (stereo not drawn)	102	96.5% (inactive)	102% (inactive)	88.2% (inactive)	81.6% (inactive)	-11.8% (inactive)	93.3	81.6	-0.27% (inactive)	-1.5% (inactive)	-15.5% (inactive)	2.94% (inactive)	-0.78% (inactive)	91% (inactive)	92.5% (inactive)	1.67% (inactive)	2.87% (inactive)
O=C(CC1Oc2ccccc2NC1=O)NCCCN1CCOCC1 (stereo not drawn)	106	100% (inactive)	106% (inactive)	85.5% (inactive)	93.5% (inactive)	-3.48% (inactive)	96.9	93.5	-5.07% (inactive)	2.67% (inactive)	2.08% (inactive)	-1.36% (inactive)	-2.31% (inactive)	108% (inactive)	96.8% (inactive)	1.94% (inactive)	0.57% (inactive)
CCSc1nnc(N2C(=O)CC(c3ccsc3)C3=C2CC(C)(C)CC3=O)s1 (stereo not drawn)	89	108% (inactive)	89% (inactive)	81.3% (inactive)	89% (inactive)	-15% (inactive)	104	89	-6.67% (inactive)	9.5% (inactive)	2.55% (inactive)	0.01% (inactive)	-1.55% (inactive)	103% (inactive)	94.9% (inactive)	0.195% (inactive)	3.19% (inactive)
CCN1CCN(C(=O)c2cn(CC)c3ccc(S(=O)(=O)N(C)C)cc3c2=O)CC1	85.5	104% (inactive)	85.5% (inactive)	100% (inactive)	107% (inactive)	11% (inactive)	96.5	107	0% (inactive)	-1% (inactive)	-7.52% (inactive)	-18% (inactive)	-2.35% (inactive)	101% (inactive)	93.7% (inactive)	2.08% (inactive)	-1.09% (inactive)
CC(=O)c1ccc(OCC(O)CN2CCN(CCO)CC2)cc1 (stereo not drawn)	116	112% (inactive)	116% (inactive)	99.2% (inactive)	96.3% (inactive)	-3.92% (inactive)	100	96.3	-5.73% (inactive)	2.33% (inactive)	-1.98% (inactive)	4.8% (inactive)	1.18% (inactive)	99% (inactive)	101% (inactive)	1.13% (inactive)	1.57% (inactive)
O=c1oc2ccccc2cc1NCc1ccccc1O	90.5	82% (inactive)	90.5% (inactive)	79.2% (inactive)	73.9% (inactive)	-13.5% (inactive)	87.4	73.9	-2.56% (inactive)	-0.5% (inactive)	-12.5% (inactive)	-15.2% (inactive)	-6.51% (inactive)	91.2% (inactive)	91.1% (inactive)	1.91% (inactive)	1.22% (inactive)
CCCN(CCC)CCNC(=O)c1cc2c(=O)n(C)c3ccccc3c2n1C	89	98.5% (inactive)	89% (inactive)	57.5% (inactive)	77.1% (inactive)	13% (inactive)	64	77.1	-2.53% (inactive)	1.67% (inactive)	6.58% (inactive)	1.31% (inactive)	-6.19% (inactive)	69.6% (inactive)	73.4% (inactive)	1.12% (inactive)	0.57% (inactive)
CC1CN(c2c3c(nc4ncnn24)CCCC3)CC(C)O1 (stereo not drawn)	89.5	88% (inactive)	89.5% (inactive)	102% (inactive)	90.7% (inactive)	4.54% (inactive)	86.2	90.7	-4.87% (inactive)	2% (inactive)	3.17% (inactive)	-4.12% (inactive)	-1.41% (inactive)	88.9% (inactive)	90.8% (inactive)	1.57% (inactive)	-1.85% (inactive)
CCCCn1c(NCc2ccccc2O)nc2ccccc21	98	124% (inactive)	98% (inactive)	79.5% (inactive)	88.1% (inactive)	4.67% (inactive)	83.4	88.1	-4.27% (inactive)	-2.33% (inactive)	-1.67% (inactive)	-11.8% (inactive)	-5.25% (inactive)	79.7% (inactive)	75.1% (inactive)	0.34% (inactive)	3.36% (inactive)
Clc1cccc(N2CCN(Cc3nc(-c4ccccc4)no3)CC2)c1	90.5	96% (inactive)	90.5% (inactive)	109% (inactive)	91.3% (inactive)	-4.04% (inactive)	95.4	91.3	0.53% (inactive)	-6.5% (inactive)	3.02% (inactive)	0.865% (inactive)	-2.61% (inactive)	91.5% (inactive)	90% (inactive)	-1.2% (inactive)	4.99% (inactive)
CN1CCN(c2nc3c(c(=O)[nH]c(=O)n3C)n2CCSc2nc3ccccc3s2)CC1	87	90.5% (inactive)	87% (inactive)	98% (inactive)	75.2% (inactive)	-10.6% (inactive)	85.8	75.2	-0.51% (inactive)	1% (inactive)	-6.02% (inactive)	-0.85% (inactive)	-2.32% (inactive)	98.3% (inactive)	91.9% (inactive)	2.66% (inactive)	-1.87% (inactive)
COc1cc2c(cc1OC)-c1nnc(C)n1C1(CCCC1)C2	87	105% (inactive)	87% (inactive)	114% (inactive)	99% (inactive)	0.73% (inactive)	98.3	99	1.28% (inactive)	-1.17% (inactive)	-10.2% (inactive)	-16% (inactive)	-2.69% (inactive)	100% (inactive)	94% (inactive)	1.1% (inactive)	2.81% (inactive)
O=C(O)C1CC(=O)N(CCOc2ccccc2)C1 (stereo not drawn)	105	126% (inactive)	105% (inactive)	111% (inactive)	93.9% (inactive)	-3.07% (inactive)	97	93.9	-3.51% (inactive)	-2.62% (inactive)	2.4% (inactive)	3.82% (inactive)	0.57% (inactive)	102% (inactive)	100% (inactive)	0.69% (inactive)	1.17% (inactive)
CCCCOC(=O)Cn1c(=O)oc2ccc(C)cc21	102	126% (inactive)	102% (inactive)	86% (inactive)	93.4% (inactive)	5.94% (inactive)	87.4	93.4	-3.2% (inactive)	2.67% (inactive)	-17.9% (inactive)	-25.1% (inactive)	-0.28% (inactive)	89.6% (inactive)	98.1% (inactive)	-0.58% (inactive)	0.27% (inactive)
